High-throughput results as filed in PubChem.
RGS7-Gao reg – regulators of human RGS7-Galphao interaction | P09471 | Multiplexed bead flow cytometry, RGS7-Galphao binding; actives lie on both sides | binding response (% of control), % at 10 µM | actives 0.35% (n = 220,000) | AID 1439; in the data active means binding response below about 49% or above about 150%; inconclusive means no clear call, values can overlap the other calls; inactive means in between;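 further: fluorescent Galphao held in activated GDP-AlF4 state binding bead-coupled RGS7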
GSH fluor – GSH bead compound fluorescence profile | actives 0.25% (n = 190,000) | fluorescence (KMESF) at 10 µM | GSH beads flow cytometry, compound fluorescence 488/530 nm; stronger effect = higher value; in the data active means fluorescence above about 89;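 further: glutathione beads carrying GST-tagged Bcl family fusion proteins plus one bare bead set; values are compound well signal with DMSO vehicle wells as background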
RGS4-Gao reg – modulates binding of RGS4 to human Galphao; P09471; Multiplexed bead flow cytometry; actives lie on both sides; binding response (% of control), % at 10 µM; actives 0.33% (n = 220,000); AID 1415; in the data active means binding response below about 49% or above about 150%; inactive means in between;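 further: fluorescent Galphao activated with aluminum fluoride binding bead-coupled RGS4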
RGS16-Gao HTS – RGS16-Galphao interaction regulator (human). bead-based flow cytometry RGS16-Galphao binding, fluorescence; actives lie on both sides. actives 0.38% (n = 220,000). O15492+P09471. binding response (% of control), % at 10 µM; call rule not given here;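 further: Galphao activated by GDP with aluminum fluoride before binding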
Avidin bead fluor – avidin bead compound fluorescence profile | Avidin beads, compound fluorescence 488/530 nm, flow cytometry; stronger effect = higher value | fluorescence (KMESF) at 10 µM | actives 0.38% (n = 220,000) | AID 1775; in the data active means fluorescence above about 47
RGS8-Gao – regulators of human RGS8-Galphao interaction; AID 1423; actives 0.34% (n = 220,000); response (percent of control binding), % at 10 µM; multiplexed bead flow cytometry, RGS8-Galphao binding; actives lie on both sides; in the data active means response below about 60% or above about 140%; inactive means in between;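 further: Galphao activated as the GDP aluminium fluoride complex binding bead-coupled RGS8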
Starred values were filed as active, the others as inactive. Only some compounds are listed: those with a hit (about 1.2% of all), similar ones and a draw of the others.

For Cc1cccc2c(N=O)c(O)[nH]c12 the results were RGS7-Gao reg inconclusive, RGS4-Gao reg 100, RGS16-Gao HTS 98, Avidin bead fluor 10 and RGS8-Gao 100.
`O=C(Nc1cccc2cccc(NC(=O)c3ccco3)c12)c1ccco1` gave RGS7-Gao reg 95, GSH fluor 9, RGS4-Gao reg 92, RGS16-Gao HTS 91, Avidin bead fluor 5 and RGS8-Gao 99.
CCCCC(=O)Nc1cccc(NC(=O)c2ccc(Br)cc2)c1 was read as RGS7-Gao reg 137, GSH fluor 14, RGS4-Gao reg 101, RGS16-Gao HTS 109, Avidin bead fluor 49* and RGS8-Gao 102.
`CCOC(=O)CN(C(=O)COc1nc(-c2ccccc2)cc(C)c1C#N)c1ccccc1C` gave RGS7-Gao reg inconclusive, RGS4-Gao reg 105, RGS16-Gao HTS 107, Avidin bead fluor 7 and RGS8-Gao 102.
For Cc1ccsc1C(=O)OC1CCOC1=O (stereo unspecified) the results were RGS7-Gao reg 89, GSH fluor 271*, RGS4-Gao reg 94, RGS16-Gao HTS 97, Avidin bead fluor 7 and RGS8-Gao 96.
`CCOC(=O)C1(Cc2cccc(OC)c2)CCN(Cc2cccnc2)CC1` gave RGS7-Gao reg 100, GSH fluor 12, RGS4-Gao reg 100, RGS16-Gao HTS 102, Avidin bead fluor 16 and RGS8-Gao 99.
Screening O=C(O)C1CC=CCC1C(=O)Nc1cccc(Cl)c1 (stereo unspecified) returned RGS7-Gao reg 102, GSH fluor 277*, RGS4-Gao reg 102, RGS16-Gao HTS 102, Avidin bead fluor 7 and RGS8-Gao 105.
Cc1onc(-c2c(Cl)cccc2Cl)c1C(=O)c1c[nH]c(C(=O)NCC2CCCO2)c1 (stereo unspecified) was read as RGS7-Gao reg inconclusive, GSH fluor 12, RGS4-Gao reg 94, RGS16-Gao HTS 94, Avidin bead fluor 10 and RGS8-Gao 97.
Screening CC(=O)NNC(=S)NCCc1ccccc1 returned RGS7-Gao reg 135, GSH fluor 12, RGS4-Gao reg 106, RGS16-Gao HTS 110, Avidin bead fluor 96* and RGS8-Gao 101.
`O=C(/C=C/c1cc([N+](=O)[O-])ccc1OC(F)F)NCc1ccc(F)cc1` gave RGS7-Gao reg 97, GSH fluor 265*, RGS4-Gao reg 100, RGS16-Gao HTS 105, Avidin bead fluor 7 and RGS8-Gao 101.
For Cc1c(N=Cc2ccc[nH]2)c(=O)n(-c2ccccc2)n1C the results were RGS7-Gao reg 106, GSH fluor 20, RGS4-Gao reg 99, RGS16-Gao HTS 93, Avidin bead fluor 56* and RGS8-Gao 95.
`CCN(CC)CCN1C(=O)C(=O)/C(=C(/O)c2c(C)[nH]c(C(=O)OC)c2C)C1c1cccs1` (stereo unspecified) gave RGS7-Gao reg 99, GSH fluor 10, RGS4-Gao reg 98, RGS16-Gao HTS 100, Avidin bead fluor 8 and RGS8-Gao 103.
CC1CCN(S(=O)(=O)c2ccc3c(c2)oc(=O)n3CC(=O)N2c3ccccc3CC2C)CC1 (stereo unspecified) was read as RGS7-Gao reg 91, GSH fluor 21, RGS4-Gao reg 93, RGS16-Gao HTS 144, Avidin bead fluor 56* and RGS8-Gao 107.
For Cn1ncc2c(=O)n(CC(=O)NC34CC5CC(CC(C5)C3)C4)cnc21 the results were RGS7-Gao reg 122, GSH fluor 26, RGS4-Gao reg 105, RGS16-Gao HTS 104, Avidin bead fluor 84* and RGS8-Gao 102.
For Cc1ccc(C(=O)Nc2ccc(S(=O)(=O)N3CCc4ccccc4C3)cc2)o1 the results were RGS7-Gao reg 100, GSH fluor 19, RGS4-Gao reg 103, RGS16-Gao HTS 101, Avidin bead fluor 50* and RGS8-Gao 100.
For O=c1cc(-c2ccccc2)[nH]n1-c1nc2ccccc2[nH]1 the results were RGS7-Gao reg 106, GSH fluor 25, RGS4-Gao reg 94, RGS16-Gao HTS 90, Avidin bead fluor 50* and RGS8-Gao 96.
Screening CCCCn1c(SCC(=O)N2CCC(C)CC2)nc2cc(S(N)(=O)=O)ccc21 returned RGS7-Gao reg 102, GSH fluor 8, RGS4-Gao reg 103, RGS16-Gao HTS 107, Avidin bead fluor 13 and RGS8-Gao 107.
